Assay results published in PubChem BioAssay (Tox21).
Records with an inconclusive call do not appear. Active and inactive are the calls of the source. Unless noted, calls follow the shape of the dose curve; as a rule, active = well fitted curve in the direction sought with a large enough effect in the repeat runs; inconclusive = weak or mixed curves; inactive = no such curve, though single readings can be large; an effect the other way counts as inactive or inconclusive. Where a SMILES comes first, the peptide text is derived from it.

Assays:
[1] = qHTS RealTime-Glo MT Cell Viability Assay in HEK293 cells - 8 hour (AID 1224887); also: top concentration of the series differs between compounds; nearly all actives have a fitted effect of over 50% in size
Summary of the method: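 Tox21 screen in HEK293 using RealTime-Glo MT chemistry, with cells and reagent co-dispensed. Luminescence proportional to viable cell number was captured at intervals during 40 h compound exposure at 37 C.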

[2] = A CellTox Green Cytotoxicity Assay to monitor cytotoxicity in HEK293 cells - 16 hour (AID 1224888); also: nearly all actives have a fitted effect of over 35% in size; also: potency is read from the fitted curve at half-maximal effect
Summary of the method: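 Seeding of HEK293 cells together with cytotoxicity dye preceded a 5 h incubation at 37 C/5% CO2. Test compounds in DMSO were then added and fluorescence monitored across 40 h.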

[3] = qHTS assay to identify small molecule antagonists of the estrogen receptor alpha (ER-alpha) signaling pathway using the BG1 cell line in the presence of 0.1 nM 17-beta-estradiol - cell viability counter screen (AID 1259241); also: nearly all actives have a fitted effect of over 40% in size
Summary of the method: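 Measures cytotoxicity alongside the ER-alpha antagonist readout: VM7Luc4E2 cells, charcoal-stripped serum, 0.1 nM 17beta-estradiol final, 22 hr compound incubation at 37C, CellTiter-Fluor fluorescence.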

[4] = qHTS assay to identify small molecule antagonists of the androgen receptor (AR) signaling pathway using the MDA cell line in the presence of 0.5 nM R1881 - cell viability counter screen (AID 1259242); also: nearly all actives have a fitted effect of over 45% in size
Summary of the method: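 R1881 at 0.5 nM final stimulated MDA-kb2 cells during 16 hr compound treatment at 37C. Cytotoxicity read: CellTiter-Fluor fluorescence after 30 min.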

[5] = target: Estrogen receptor (Homo sapiens) (UniProt P03372); assay: qHTS assay to identify small molecule antagonists of the estrogen receptor alpha (ER-alpha) signaling pathway using the BG1 cell line in the presence of 0.1 nM 17-beta-estradiol (AID 1259244); also: nearly all actives have a fitted effect of over 50% in size
Estrogen receptor (Homo sapiens), sequence (P03372 whole entry, looked up): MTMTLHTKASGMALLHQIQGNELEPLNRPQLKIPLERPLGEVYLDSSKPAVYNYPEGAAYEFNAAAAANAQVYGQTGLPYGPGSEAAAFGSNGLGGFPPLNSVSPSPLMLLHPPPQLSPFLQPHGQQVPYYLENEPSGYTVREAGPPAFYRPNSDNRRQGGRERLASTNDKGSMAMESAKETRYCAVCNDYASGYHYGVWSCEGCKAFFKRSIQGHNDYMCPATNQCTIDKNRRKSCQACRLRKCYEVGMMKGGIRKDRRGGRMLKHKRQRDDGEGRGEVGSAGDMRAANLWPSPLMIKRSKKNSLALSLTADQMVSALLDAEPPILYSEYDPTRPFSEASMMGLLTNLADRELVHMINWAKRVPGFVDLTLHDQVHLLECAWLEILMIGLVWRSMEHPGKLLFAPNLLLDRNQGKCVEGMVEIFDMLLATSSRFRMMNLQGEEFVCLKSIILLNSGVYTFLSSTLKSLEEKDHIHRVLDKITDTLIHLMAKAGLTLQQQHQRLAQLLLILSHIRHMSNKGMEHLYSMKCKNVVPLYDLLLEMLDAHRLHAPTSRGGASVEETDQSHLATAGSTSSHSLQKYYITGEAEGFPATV
Summary of the method: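 VM7Luc4E2; 4xERE-luciferase; 0.1 nM E2 final; 22 h co-incubation, 37C; ONE-Glo luminescence after 30 min at room temperature.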

[6] = qHTS assay to identify small molecule HDAC inhibitors (AID 1259364);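 also: wild-type HCT-116 cells with endogenous class I/II HDAC activity; top concentration of the series differs between compounds; nearly all actives have a fitted effect of over 45% in size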
Summary of the method: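 Relative class I and II HDAC activity is taken from the luminogenic signal in HCT-116 cells, with compound exposure 2 hr and reagent development 30 min at room temperature.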

[7] = qHTS assay to identify small molecule HDAC inhibitors - cell viability counter screen (AID 1259365); also: series mostly up to about 92 µM; nearly all actives have a fitted effect of over 50% in size
Summary of the method: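 Following a 2hr exposure of overnight-plated wild-type HCT-116 cells to DMSO-delivered compounds, CellTiter-Glo was added and luminescence recorded after 30min at room temperature.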

[8] = qHTS assay to identify small molecule antagonists of the sonic hedgehog signaling (Shh) pathway - cell viability counter screen (AID 1259367); also: nearly all actives have a fitted effect of over 55% in size
Summary of the method: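 After a 4 hr settling period, 3T3 Gli1-Luc cells were treated with DMSO-dissolved chemicals and conditioned medium, kept 24 hr at 37C in 5% CO2, and assayed for viability by CellTiter-Fluor fluorescence following 1 hr reagent incubation.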

[9] = qHTS assay to identify small molecule agonists of the sonic hedgehog signaling (Shh) pathway (AID 1259368; calls by dose curve;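 also: NIH/3T3-derived 3T3Gli1-Luc cells carrying a stable Gli1-driven firefly luciferase reporter; series mostly up to about 92 µM; nearly all actives have a fitted effect of over 15% in size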)
Summary of the method: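 Mouse fibroblast (NIH/3T3) reporter cells with stably integrated Gli1-Luc were treated 24 hr with compound; firefly luciferase luminescence served as the read-out.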

[10] = qHTS assay to identify small molecule antagonists of the sonic hedgehog signaling (Shh) pathway (AID 1259369; calls by dose curve; also: nearly all actives have a fitted effect of over 45% in size)
Summary of the method: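 Conditioned medium drives Shh signalling in 3T3Gli1-Luc cells; compounds in DMSO co-applied, 24hr at 37 C, then luciferase luminescence.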

[11] = target: Estrogen receptor beta (Homo sapiens) (UniProt Q92731); assay: qHTS assay to identify small molecule agonists of the estrogen receptor beta (ER-beta) signaling pathway (AID 1259377; active = well fitted activation curve with a large enough effect in the signal ratio in the repeat runs, not every such curve was filed as active; the % refers to the signal ratio)
Estrogen receptor beta (Homo sapiens), sequence (Q92731 whole entry, looked up): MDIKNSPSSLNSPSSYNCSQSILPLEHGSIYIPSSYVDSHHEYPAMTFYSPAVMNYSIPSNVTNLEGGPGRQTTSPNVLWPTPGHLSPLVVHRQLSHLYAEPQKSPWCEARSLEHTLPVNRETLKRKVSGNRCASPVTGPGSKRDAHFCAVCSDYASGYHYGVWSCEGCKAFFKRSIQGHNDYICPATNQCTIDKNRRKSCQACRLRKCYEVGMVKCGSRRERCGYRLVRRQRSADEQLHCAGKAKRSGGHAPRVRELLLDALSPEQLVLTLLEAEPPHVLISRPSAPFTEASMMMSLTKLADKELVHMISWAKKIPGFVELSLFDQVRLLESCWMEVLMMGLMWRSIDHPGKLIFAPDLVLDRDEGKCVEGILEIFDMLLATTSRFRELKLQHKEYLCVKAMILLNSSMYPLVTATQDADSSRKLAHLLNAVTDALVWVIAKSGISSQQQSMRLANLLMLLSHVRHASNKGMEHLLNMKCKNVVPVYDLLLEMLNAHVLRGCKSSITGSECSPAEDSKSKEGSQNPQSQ
Summary of the method: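 In HEK293T cells bearing a UAS-beta-lactamase reporter under ER-beta control, DMSO-delivered compounds were incubated for 16 hr at 37C. Activity was detected as fluorescence 2 hours after LiveBLAzer B/G FRET substrate addition.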

[12] = target: Estrogen receptor beta (Homo sapiens) (UniProt Q92731); assay: qHTS assay to identify small molecule antagonists of the estrogen receptor beta (ER-beta) signaling pathway (AID 1259378; active = well fitted inhibition curve with a large enough effect in the signal ratio in the repeat runs, not every such curve was filed as active; the % refers to the signal ratio)
Summary of the method: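 ER-beta-UAS-bla HEK293T (GripTite) cells in 2% charcoal-stripped FBS medium were preincubated 6 hr at 37C, dosed with compound, then stimulated with 1 nM E2 (final) for 16 hr; beta-lactamase reporter read by B/G FRET fluorescence after 2 hr substrate loading.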

[13] = qHTS assay to identify small molecule agonists of the androgen receptor (AR) signaling pathway in the presence of an antagonist - cell viability counter screen (AID 1259379);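 also: MDA-kb2 human breast cancer cells carrying an MMTV luciferase reporter; series mostly up to about 92 µM; nearly all actives have a fitted effect of over 25% in size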
Summary of the method: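 A CellTiter-Fluor read-out measured viability of MDA-kb2 reporter cells (MMTV promoter with AR and GR response elements). Treatment: nilutamide 3.0uM final with compounds at 15 concentrations, 16 hr, 37C, 0% CO2.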

[14] = qHTS assay to identify small molecule agonists of the estrogen receptor beta (ER-beta) signaling pathway - cell viability counter screen (AID 1259380); also: nearly all actives have a fitted effect of over 30% in size
Summary of the method: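 Cells used were ER-beta-UAS-bla HEK293T in medium with 2% charcoal-stripped FBS. They were treated for 16 hr at 37C. Viability came from CellTiter-Glo luminescence.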

[15] = qHTS RealTime-Glo MT Cell Viability Assay in HepG2 cells - 0 hour (AID 1224889); also: nearly all actives have a fitted effect of over 50% in size
Summary of the method: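 Luminescence read-out: viable HepG2 cells reduce a prosubstrate to a NanoLuc substrate, giving a signal proportional to live cell number. Reads taken at 0, 8, 16, 24, 32 and 40 h of compound exposure at 37 C.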

[16] = A CellTox Green Cytotoxicity Assay to monitor cytotoxicity in HepG2 cells - 8 hour (AID 1224890); also: nearly all actives have a fitted effect of over 45% in size; also: potency is read from the fitted curve at half-maximal effect
Summary of the method: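 Nonlytic assay: viable cells exclude the dye, so fluorescence scales with cell death. HepG2 at 600 cells/well, compounds added after 5 h, signal read across 40 h.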

[17] = qHTS assay to identify small molecule agonists of the sonic hedgehog signaling (Shh) pathway - cell viability counter screen (AID 1259366); also: nearly all actives have a fitted effect of over 50% in size
Summary of the method: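 After a 4hr attachment at 37C, NIH/3T3 cells bearing an integrated Gli1-driven luciferase reporter were dosed with compounds. Treatment lasted 24hr, with the final hour including CellTiter-Fluor for a fluorescence viability measurement.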

[18] = qHTS assay to identify small molecule phospholipidosis (PLD) inducers (AID 1259344; active = well fitted curve in the direction sought with a large enough effect; an effect the other way counts as inactive or inconclusive)
Summary of the method: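 HepG2 cells grown on collagen I take up LipidTOX Red while exposed to compound for 24 h; after fixation they are imaged at 20x and pit metrics are extracted.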

[19] = target: Androgen receptor (Homo sapiens) (UniProt P10275); assay: qHTS assay to identify small molecule antagonists of the androgen receptor (AR) signaling pathway using the MDA cell line in the presence of 0.5 nM R1881 (AID 1259243); also: nearly all actives have a fitted effect of over 50% in size
Androgen receptor (Homo sapiens), sequence (P10275 whole entry, looked up): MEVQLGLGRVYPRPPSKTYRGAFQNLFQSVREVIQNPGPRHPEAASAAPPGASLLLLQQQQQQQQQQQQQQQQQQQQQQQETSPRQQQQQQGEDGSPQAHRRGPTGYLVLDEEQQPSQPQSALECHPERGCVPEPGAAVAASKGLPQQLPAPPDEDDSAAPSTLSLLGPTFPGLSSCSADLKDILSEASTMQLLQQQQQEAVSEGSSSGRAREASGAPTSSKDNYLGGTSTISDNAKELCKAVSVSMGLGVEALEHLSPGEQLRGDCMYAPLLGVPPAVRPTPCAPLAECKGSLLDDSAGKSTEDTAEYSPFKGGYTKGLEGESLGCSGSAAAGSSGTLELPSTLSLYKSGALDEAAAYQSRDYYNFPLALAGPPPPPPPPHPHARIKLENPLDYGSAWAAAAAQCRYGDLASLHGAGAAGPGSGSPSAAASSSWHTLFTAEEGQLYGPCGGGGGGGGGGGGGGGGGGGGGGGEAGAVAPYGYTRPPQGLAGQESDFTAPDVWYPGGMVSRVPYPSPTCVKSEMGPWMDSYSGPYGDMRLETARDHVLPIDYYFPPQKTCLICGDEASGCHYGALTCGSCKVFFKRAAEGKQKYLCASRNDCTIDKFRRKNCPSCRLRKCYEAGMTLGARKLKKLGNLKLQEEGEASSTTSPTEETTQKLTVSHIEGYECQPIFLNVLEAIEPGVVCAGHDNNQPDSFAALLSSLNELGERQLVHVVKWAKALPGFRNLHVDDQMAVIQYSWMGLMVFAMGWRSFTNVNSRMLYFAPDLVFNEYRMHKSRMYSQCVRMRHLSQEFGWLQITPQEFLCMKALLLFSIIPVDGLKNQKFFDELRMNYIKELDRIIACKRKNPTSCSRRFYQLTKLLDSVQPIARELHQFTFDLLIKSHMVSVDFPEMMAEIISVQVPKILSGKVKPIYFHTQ
Summary of the method: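 We exposed MDA-kb2 cells to compounds under 0.5 nM R1881 stimulation for 16 hr at 37C and quantified MMTV-driven luciferase by luminescence.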

[20] = target: Androgen receptor (Homo sapiens) (UniProt P10275); assay: qHTS assay to identify small molecule agonists of the androgen receptor (AR) signaling pathway in the presence of an antagonist (AID 1259381; calls by dose curve; also: nearly all actives have a fitted effect of over 15% in size)
Summary of the method: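 Using human MDA-kb2 cells with an MMTV promoter–luciferase construct (AR and GR response elements), agonist activity is scored under 3.0uM nilutamide (final) co-treatment; 16hr incubation, 37C, luminescence readout via ONE-Glo.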
% is scaled to controls: 0 for no effect and ±100 for the full control effect.

CCCCCCCCCCCCCCCCCC#N
inactive: Potency [1] | Potency [2] | outcome [3] | outcome [4] | outcome [5] | Potency [6] | outcome [7] | outcome [8] | outcome [9] | Potency [10] | Potency [11] | Potency [12] | outcome [13] | outcome [14]

Fc1ccccc1
inactive: Potency [1] | Potency [15] | Potency [16] | outcome [3] | outcome [4] | outcome [5] | Potency [6] | outcome [7] | outcome [17] | outcome [8] | outcome [9] | Potency [10] | outcome [13]

CCCCCCCCCOC(=O)CCCCC(=O)OCCCCCCC
active: Potency [2] 27.5 µM | Potency [16] 38.9 µM
inactive: Potency [1] | outcome [3] | outcome [4] | Potency [6] | outcome [7] | outcome [8] | outcome [9] | outcome [13] | outcome [14]

CC(C)(C)NC[C@H](O)COc1cccc2c1CCCC2=O
inactive: Potency [1] | Potency [15] | Potency [16] | outcome [3] | outcome [4] | outcome [5] | outcome [18] | Potency [6] | outcome [7] | outcome [17] | outcome [8] | outcome [9] | Potency [11] | outcome [13] | outcome [14]

CC1=C(C(=O)O)N2C(=O)[C@@H](NC(=O)[C@H](N)C3=CCC=CC3)[C@H]2SC1
inactive: Potency [1] | Potency [2] | outcome [3] | outcome [4] | outcome [5] | PLD induction [18] 0.229% [at 7.66 µM] | Potency [6] | outcome [7] | outcome [17] | outcome [8] | outcome [9] | Potency [10] | Potency [11] | outcome [13] | outcome [14]

CCC/C=C(\C=O)CC
inactive: Potency [1] | Potency [15] | Potency [16] | outcome [3] | outcome [4] | outcome [5] | Potency [6] | outcome [7] | outcome [17] | outcome [8] | outcome [9] | Potency [10] | Potency [11] | Potency [12] | outcome [13] | outcome [14]

O=C(Cl)c1ccccc1[N+](=O)[O-]
inactive: Potency [1] | Potency [15] | Potency [16] | outcome [3] | outcome [4] | Potency [19] | Potency [6] | outcome [7] | outcome [17] | outcome [9] | Potency [10] | Potency [11] | Potency [12] | outcome [13] | outcome [14] | outcome [20]

CC(=O)N[C@@H](CO)C(=O)N[C@@H](CC(=O)O)C(=O)N[C@@H](CCCCN)C(=O)N1CCC[C@H]1C(=O)O (Ac-SDKP-OH)
inactive: Potency [1] | Potency [15] | Potency [16] | outcome [3] | outcome [4] | Potency [19] | Potency [6] | outcome [7] | outcome [17] | outcome [8] | outcome [9] | Potency [10] | Potency [12] | outcome [20]

[O-][n+]1cccc(/C(Cl)=N/OC[C@@H](O)CN2CCCCC2)c1
inactive: Potency [1] | Potency [15] | Potency [16] | outcome [3] | outcome [4] | Potency [19] | outcome [5] | Potency [6] | outcome [7] | outcome [17] | outcome [8] | outcome [9] | Potency [11] | Potency [12] | outcome [14] | outcome [20]

COC(=O)CCCCC(=O)O
inactive: Potency [1] | Potency [15] | Potency [16] | outcome [3] | outcome [4] | outcome [5] | Potency [6] | outcome [7] | outcome [17] | outcome [8] | outcome [9] | Potency [10] | outcome [14]

O=C(NCN1CCOCC1)c1cnccn1
inactive: Potency [1] | Potency [15] | Potency [16] | outcome [3] | outcome [4] | Potency [19] | outcome [5] | outcome [18] | Potency [6] | outcome [7] | outcome [17] | outcome [8] | outcome [9] | Potency [10] | outcome [13] | outcome [14] | outcome [20]

Cc1ccc(N)cc1S(=O)(=O)O
inactive: Potency [1] | Potency [15] | Potency [16] | outcome [3] | outcome [4] | outcome [5] | Potency [6] | outcome [7] | outcome [8] | outcome [9] | Potency [10] | Potency [11] | Potency [12] | outcome [13] | outcome [14]

C=C(C)[C@@H]1CC=C(C)C(=O)C1
inactive: Potency [1] | Potency [2] | Potency [16] | outcome [3] | outcome [4] | Potency [6] | outcome [7] | outcome [17] | outcome [8] | outcome [9] | Potency [10] | Potency [11] | Potency [12] | outcome [14]

COc1cc2c(cc1OC)CN(C(=O)[C@H](C)N[C@@H](CCc1ccccc1)C(=O)O)[C@H](C(=O)O)C2
inactive: Potency [1] | Potency [15] | Potency [16] | outcome [3] | outcome [4] | outcome [5] | Potency [6] | outcome [7] | outcome [17] | outcome [8] | outcome [9] | Potency [10] | Potency [11] | Potency [12] | outcome [13] | outcome [14]

Cc1ccc(C(C)NC(=O)[C@@H](NC(=O)OC(C)C)C(C)C)cc1 (stereo partly drawn)
inactive: Potency [1] | Potency [2] | Potency [16] | outcome [3] | outcome [4] | Potency [6] | outcome [7] | outcome [17] | outcome [9] | Potency [10] | outcome [14]

C=C(C)C1CC=C(C)C(=O)C1 (stereo not drawn)
inactive: Potency [1] | Potency [2] | Potency [16] | outcome [3] | outcome [4] | Potency [6] | outcome [7] | outcome [17] | outcome [8] | outcome [9] | Potency [10] | Potency [11] | Potency [12] | outcome [13] | outcome [14]

Cc1c(C(=O)c2c[nH]n(C)c2=O)ccc(S(C)(=O)=O)c1C1=NOCC1
inactive: Potency [1] | Potency [2] | outcome [3] | outcome [4] | Potency [19] | outcome [5] | Potency [6] | outcome [7] | outcome [17] | outcome [8] | outcome [9] | Potency [10] | Potency [11] | Potency [12] | outcome [13] | outcome [14] | outcome [20]
